Reference: PubChem BioAssay
Values without a mark were called inactive. No rule for the calls is given here.

Test system: Aerobactin synthetase IucA (Klebsiella pneumoniae hvKP1)
Assay: IucA enzyme inhibition, primary screen, biochemical, Spectrum library (AID 1346200);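 also: 100% = wells without compound and 0% = wells lacking enzyme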
Settings: malachite green pyrophosphate, A620, at 8 µM, hits give low values

Compound	activity remaining [%]
O=C(NCO)c1cccnc1	113
OC1=Cc2c(O)cc(O)cc2OC1(O)c1ccc(O)c(O)c1 (stereo not given)	81.3
CCOC(=O)[C@H](CCc1ccccc1)N[C@H](C)C(=O)N1C2CCCCC2C[C@H]1C(=O)O (stereo not given in full)	119
O=C1c2c(O)cccc2Cc2cccc(O)c21	92.3
CC(=O)Nc1ccc(S(=O)(=O)c2ccc(NC(C)=O)cc2)cc1	110
CC(=O)NO	103
COc1ccc2c(c1OC)OC[C@@H](c1ccc(OC)c(OC)c1OC)C2	95.9
O=C(/C=C/C(=O)Oc1ccccc1C(=O)O)Oc1ccccc1C(=O)O	92
N[C@H](C(=O)O)[C@@H]1CC(Cl)=NO1	112
COc1cc(/C=C/C(=O)N2CCC=CC2=O)cc(OC)c1OC	95.4
C[C@H]1[C@H](C)CC[C@]2(CO)CC[C@]3(C)C(=CCC4[C@@]5(C)CC[C@H](O)C(C)(C)C5CC[C@]43C)[C@H]12 (stereo not given in full)	117
O=C(O)/C=C/C=C/c1ccccc1	103
CCC1OC(=O)[C@H](C)C(=O)[C@H](C)[C@@H](OC2O[C@H](C)C[C@H](N(C)C)[C@H]2O)[C@](C)(OC)C[C@@H](C)C(=O)[C@H](C)[C@H]2N(CCCCn3cnc(-c4cccnc4)c3)C(=O)OC12C (stereo not given in full)	121
COc1c2ccoc2cc2oc(=O)ccc12	102
COC(=O)Nc1nc2ccc(Sc3ccccc3)cc2[nH]1	114
